Assay results reported in the supplement of paper PMC6555819.

Key:
Assay in all cases: PBM binding z-score (relative to random genomic background probes); higher = stronger binding; sequences stand for … in GC…GCGATTGACAGCGTAGAATGAAGG
[1] = tested on: FXR:RXRa (NR concentration 270 nM, RXRa partner concentration 90 nM)
Summary of the method: (§1)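 Antibodies against each partner of ligand-free nuclear receptor dimers (one per run) detected binding on custom Agilent 4×180K protein-binding microarrays after 1 h incubation. The double-stranded probes had 34-nt variable regions carrying direct-repeat seeds, single-nucleotide variants, half-site ablations and random human genomic background sequences. Binding z-scores, from regression-normalized fluorescence, use the random background probes as reference.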

[2] = tested on: LXRa:RXRa (NR concentration 270 nM, RXRa partner concentration 90 nM)
Summary of the method: as §1

[3] = tested on: LXRa homodimer (NR concentration 270 nM)
Summary of the method: as §1

[4] = tested on: LXRb:RXRa (NR concentration 270 nM, RXRa partner concentration 90 nM)
Summary of the method: as §1

[5] = tested on: LXRb homodimer (NR concentration 270 nM)
Summary of the method: as §1

[6] = tested on: PPARa:RXRa (NR concentration 270 nM, RXRa partner concentration 90 nM)
Summary of the method: as §1

[7] = tested on: PPARg:RXRa (NR concentration 180 nM, RXRa partner concentration 90 nM)
Summary of the method: as §1

[8] = tested on: PPARg:RXRa 270nM:90nM, anti-RXR (NR concentration 270 nM, RXRa partner concentration 90 nM)
Summary of the method: as §1

[9] = tested on: PPARg:RXRa 30nM:10nM, anti-RXR (NR concentration 30 nM, RXRa partner concentration 10 nM)
Summary of the method: as §1

[10] = tested on: PPARg:RXRa 90nM:30nM, anti-RXR (NR concentration 90 nM, RXRa partner concentration 30 nM)
Summary of the method: as §1

[11] = tested on: PPARg:RXRa DBDmut IVT, anti-RXR (DBD mutation: RXRa K156A/R161A, NR concentration 270 nM, RXRa partner concentration 90 nM)
Summary of the method: as §1

[12] = tested on: PPARg:RXRa IVT, anti-PPARg (NR concentration 270 nM, RXRa partner concentration 90 nM)
Summary of the method: as §1

[13] = tested on: PPARg DBDmut:RXRa IVT, anti-PPARg (DBD mutation: PPARg1 K132A/R137A, NR concentration 270 nM, RXRa partner concentration 90 nM)
Summary of the method: as §1

[14] = tested on: PPARg DBDmut IVT, anti-PPARg (DBD mutation: PPARg1 K132A/R137A, NR concentration 270 nM)
Summary of the method: as §1

[15] = tested on: PPARg homodimer (NR concentration 180 nM)
Summary of the method: as §1

[16] = tested on: PXR:RXRa (NR concentration 270 nM, RXRa partner concentration 90 nM)
Summary of the method: as §1

[17] = tested on: PXR homodimer (NR concentration 270 nM)
Summary of the method: as §1

[18] = tested on: RARa:RXR (NR concentration 270 nM, RXRa partner concentration 90 nM)
Summary of the method: as §1

[19] = tested on: RARa homodimer (NR concentration 270 nM)
Summary of the method: as §1

[20] = tested on: RARb:RXRa (NR concentration 270 nM, RXRa partner concentration 90 nM)
Summary of the method: as §1

Sequence	PBM binding z-score [1]	PBM binding z-score [2]	PBM binding z-score [3]	PBM binding z-score [4]	PBM binding z-score [5]	PBM binding z-score [6]	PBM binding z-score [7]	PBM binding z-score [8]	PBM binding z-score [9]	PBM binding z-score [10]	PBM binding z-score [11]	PBM binding z-score [12]	PBM binding z-score [13]	PBM binding z-score [14]	PBM binding z-score [15]	PBM binding z-score [16]	PBM binding z-score [17]	PBM binding z-score [18]	PBM binding z-score [19]	PBM binding z-score [20]
CCTTGCGGGTCAAGGTTATAGCACGGGTGGTACG	4.66	3.22	0.11	2.6	-0.432	4.96	5.05	5.18	2.05	4.21	3.71	5.26	-0.0608	-0.506	2.01	2.93	0.309	3.7	0.296	3.82
CCAGACAGGTGAGAAGGTAGCTCAGCCTCGATTA	-0.337	-0.342	-0.166	-0.33	-0.763	0.0761	0.0523	0.0588	-0.801	-0.121	0.778	0.189	-0.969	-0.906	0.136	-0.331	-0.00345	-0.134	0.0537	0.327
CCTGCTAGGTCATGGTCCGCTAATCTACAGTATG	3.61	2.3	0.0178	1.67	-0.223	3.46	2.34	2.78	0.499	1.74	4.12	3.6	-0.11	-0.235	0.575	1.29	-0.433	2.09	-0.439	3.88
TCTGCTAGGTCGACGATGGTCAGCTAATCTGCTA	-0.0207	0.0577	-1.03	-0.332	-1.02	0.202	-0.26	0.642	1.2	0.698	1.12	0.905	-0.448	-0.108	-1.39	-0.185	-1.16	0.0229	-1.42	1.16
CCGAGTAGGTTATAGGGCATTCAGGCAACGGTGA	0.59	0.988	0.388	0.765	-0.185	3.47	6.04	6.43	4.96	6.5	3.99	4.27	0.108	-0.169	1.05	0.219	-0.129	0.863	0.46	1.24
CCTTGTTGGTCAAGGTCACACACGCTATAGGTAC	4.42	3.87	2.19	3.91	0.763	4.27	3.05	3.47	1.21	2.69	2.48	3.71	1.18	0.66	2.49	4.23	1.5	4.45	1.4	4.3
GATACAGGGTCATGGCCAGAGTACGCGTATTGAT	6.5	4.72	-0.00415	3.79	-0.283	5.65	6.02	6.38	2.73	4.67	3.28	4.13	0.893	-0.182	1.88	4.2	-0.295	5.43	0.00513	4.31
ACTCGGAGCACAAAGGTCAGAGCTACGCCAGTGA	3.44	3.72	1.25	3.11	0.00562	4.38	5.58	6.38	4.55	6.24	0.735	2.74	-0.286	-0.435	2.92	3.62	0.191	4.5	0.544	4.29
CAGCCTAGGTCAGGGCGAGTATAGGAGGAACGTT	1.8	0.876	-0.437	0.505	-1.08	2.07	1.03	1.29	0.157	0.783	1.68	1.54	-1.19	-1.55	0.665	0.305	-0.665	1.11	-0.626	3.19
TAGCCTAGGTCAGAACGGGCCAGTATACGCTATA	1.13	0.618	-0.471	0.47	-0.65	1.31	0.763	0.742	-0.161	0.153	0.749	1.5	-0.735	-1.15	0.155	0.457	-0.462	0.873	-0.513	2.75
CCTCACGGGTCAAGGTTATAGCACGGGTGGTACG	5.02	3.42	0.0967	2.74	-0.33	4.38	3.05	3.67	0.731	2.35	0.0332	1.85	0.133	0.0961	2.07	3.03	0.458	3.73	0.228	4.17
